Shown are actives, neighbours in structure and some others; about 3% of the full set was active somewhere.
PPC-1+TRAIL kill: compounds killing PPC-1 cancer cells with TRAIL present, primary screen, TRAIL potentiator project, ATPLite luminescence, uHTS; PPC-1 cells + TRAIL, ATPLite viability luminescence; cell killing (% activity), % at 4 µM or 5 µM; 0.41% of 220,000 active; AID 1443, 2008;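 active means cell killing above 50% in the first pass at 4 µM, then a duplicate retest at 5 µM averaging 50% or more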
SENP6 inh: SENP6 protease inhibitors, primary screen, biochemical, luminescence, uHTS | 1.8% of 330,000 active | Sentrin-specific protease 6 (Homo sapiens), Q9GZR1 | inhibition, % at 10 µM | Recombinant SENP6 catalytic domain, aminoluciferin luminescence;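 active means inhibition above about 50% at the single tested dose, limit read from the data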
SENP8 block-1: human SENP8 protease inhibitors, primary screen, biochemical, fluorescence, Nedd8 protein substrate, uHTS. Sentrin-specific protease 8 (Homo sapiens), Q96LD8. recombinant SENP8. inhibition, % at 20 µM. 0.64% of 360,000 active. AID 602440, 2012; in the data active means inhibition mostly above about 40%, no sharp cut-off; inactive means mostly below about 27%
SENP7 block: SENP7 protease inhibitors, primary screen, biochemical, luminescence, uHTS. Sentrin-specific protease 7 (Homo sapiens), Q9BQF6. recombinant SENP7, Z-RLRGG-aminoluciferin luminescence, 40 min. inhibition, % at 5 µM. 1.5% of 330,000 active;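 active means inhibition above about 50% at the single test dose, limit read from the data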
Target sequence (Q9BQF6 706-1050 limits assumed): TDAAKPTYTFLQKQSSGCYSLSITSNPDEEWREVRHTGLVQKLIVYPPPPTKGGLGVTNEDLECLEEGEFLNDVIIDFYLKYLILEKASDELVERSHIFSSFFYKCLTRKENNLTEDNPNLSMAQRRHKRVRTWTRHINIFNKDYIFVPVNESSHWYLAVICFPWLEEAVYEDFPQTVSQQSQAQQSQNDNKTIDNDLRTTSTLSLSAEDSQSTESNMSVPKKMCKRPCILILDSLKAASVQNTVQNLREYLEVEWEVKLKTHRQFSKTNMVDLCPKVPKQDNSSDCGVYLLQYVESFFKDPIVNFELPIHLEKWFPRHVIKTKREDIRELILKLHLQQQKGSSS
SENP8 block-2: SENP8 protease inhibitors, primary screen, biochemical, luminescence; Sentrin-specific protease 8 (Homo sapiens), Q96LD8; purified SENP8, Z-RLRGG-aminoluciferin cleavage; inhibition, % at 10 µM; 1.2% of 330,000 active; in the data active means inhibition above about 50%
C8 TRAIL sens: viability loss with TRAIL in NB7+C8 cells, primary screen, TRAIL sensitizer project, cell-based, ATPlite luminescence. inhibition (viability loss, TRAIL sensitization), % at 10 µM. 1% of 360,000 active. AID 624354, 2012;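 active means compounds causing at least 50% loss of cell viability in the single-dose screen, relative to plate controls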
SENP8 confirm: SENP8 protease inhibitors, retest, confirmation, biochemical, luminescence, single concentration. shares compounds with SENP7 block. 40% of 6,200 active. Recombinant SENP8, Z-RLRGG-aminoluciferin luminescence, 60 min. AID 488912, 2010. inhibition, % at 12.5 µM;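 active means mean inhibition across replicates above about 50%, limit read from the data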
SENP6 confirm: SENP6 protease inhibitors, confirmation, biochemical, luminescence, single concentration | shares compounds with SENP7 block | recombinant SENP6, Z-RLRGG-aminoluciferin luminescence | inhibition, % at 12.5 µM | 58% of 6,200 active
SENP7 confirm: SENP7 protease inhibitors, retest, confirmation, biochemical, luminescence, single concentration; shares compounds with SENP7 block; recombinant SENP7, Z-RLRGG-aminoluciferin luminescence, 40 min; inhibition, % at 12.5 µM; 69% of 6,200 active; AID 488917, 2010
Casp3 select: caspase-3 protease inhibitors, confirmation, selectivity assay for SENP inhibitor project, biochemical, single concentration; shares compounds with SENP7 block; AID 488918, 2010; purified caspase-3, Z-DEVD-aminoluciferin luminescence, 60 min; inhibition, % at 12.5 µM; 60% of 6,200 active;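 active means mean inhibition above about 50%, limit read from the data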
Target sequence (P42574 28-227 limits assumed): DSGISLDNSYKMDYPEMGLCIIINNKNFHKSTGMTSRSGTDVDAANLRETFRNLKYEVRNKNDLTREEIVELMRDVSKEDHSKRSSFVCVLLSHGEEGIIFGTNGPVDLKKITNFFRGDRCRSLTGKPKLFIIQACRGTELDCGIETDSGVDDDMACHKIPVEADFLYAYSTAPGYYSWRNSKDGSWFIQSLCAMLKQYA
SENP luc ctr: counter-screen for SENP inhibitors: luminescence interference; shares compounds with SENP7 block; inhibition, % at 12.5 µM; Pre-incubated SENP8/Z-RLRGG-aminoluciferin, luciferase luminescence interference; 39% of 6,200 active; AID 488919;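 active means mean inhibition above about 50% when retested at one dose, limit read from the data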
Each line names hits and unclear results; the compound was inactive in the other large screens (follow-up assays come after a bar, where shown).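 How the source made its calls, unless noted: active means mean inhibition above about 50% in the one-dose retest (limit read from the data); inactive means the rest.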

Fc1ccccc1/C=C/c1ccc2ccccc2n1	SENP7 block 100.4, SENP8 block-2 95.5, C8 TRAIL sens 77.0 | SENP8 confirm 99.8 | SENP6 confirm 100.9 | SENP7 confirm 103.7 | Casp3 select 98.8 | SENP luc ctr 99.4
NC(=S)Nc1cccc2cccnc12	none
CSc1nnc(-c2ccccc2Cl)n1N	none
CCOC(=O)CN1C(=O)S/C(=C\c2ccc(-c3ccc(C(=O)O)c(Cl)c3)o2)C1=O	none (no result: PPC-1+TRAIL kill)
COc1ccc2c(=O)c(-c3ccccc3)coc2c1	SENP6 inh 78.7, SENP7 block 80.2, SENP8 block-2 74.7 | SENP8 confirm inactive | SENP6 confirm 72.7 | SENP7 confirm 92.6 | Casp3 select 84.0 | SENP luc ctr inactive
COc1ccc(-c2cc3ccccc3[nH]2)cc1	SENP6 inh 53, SENP7 block 61 | SENP8 confirm inactive | SENP6 confirm inactive | SENP7 confirm 66 | Casp3 select inactive | SENP luc ctr inactive
Cc1cc(C)cc(NC(=O)CCN2CCOCC2)c1	none (no result: PPC-1+TRAIL kill)
CN(C)c1ccnc2sc3c(SCc4ccc(Cl)cc4)ncnc3c12	SENP7 block 57.7 | SENP8 confirm inactive | SENP6 confirm inactive | SENP7 confirm inactive | Casp3 select inactive | SENP luc ctr inactive
COc1ccccc1C(=O)Nc1nsc(-c2ccccc2)n1	SENP6 inh 61, SENP7 block 53 | SENP8 confirm 54 | SENP6 confirm 52 | SENP7 confirm 75 | Casp3 select 66 | SENP luc ctr 59
COc1ccccc1-c1cnc2c(c1)C(=O)N([C@@H](C)CO)C[C@@H](C)[C@H](CN(C)C(=O)c1cccnc1)O2	none (no result: PPC-1+TRAIL kill, SENP6 inh, SENP7 block, SENP8 block-2)
O=C(Nc1cccc(-c2ccc(N3CCCCC3)nn2)c1)c1ccc(Br)o1	SENP6 inh 89, SENP7 block 83, SENP8 block-2 76, C8 TRAIL sens 78 (no result: PPC-1+TRAIL kill) | SENP8 confirm 73 | SENP6 confirm 79 | SENP7 confirm 94 | Casp3 select 82 | SENP luc ctr 60
O=C(CSc1nnc(-c2ccco2)c(-c2ccco2)n1)Nc1ccccc1	none
COc1ccccc1CNC(=O)Nc1nc(C(N)CCc2ccccc2)cs1 (stereo not drawn)	none (no result: PPC-1+TRAIL kill, SENP6 inh, SENP7 block, SENP8 block-2)
Cc1ccn2c(C(=O)c3ccc(Cl)cc3)cnc2c1	SENP6 inh 70, SENP7 block 52 | SENP8 confirm inactive | SENP6 confirm inactive | SENP7 confirm 70 | Casp3 select 62 | SENP luc ctr inactive
O=C(c1ccccc1)c1cccc(C(=O)c2ccccc2)c1	none (no result: PPC-1+TRAIL kill)
CC(=O)Nc1ccc(OCc2ccc3c(c2)OCO3)cc1	SENP6 inh 82, SENP7 block 85, SENP8 block-2 68 (no result: PPC-1+TRAIL kill) | SENP8 confirm 75 | SENP6 confirm 74 | SENP7 confirm 93 | Casp3 select 88 | SENP luc ctr 51
Cc1ccc(SCc2cn3c(C)csc3n2)cc1	SENP6 inh 83.9, SENP7 block 85.3, SENP8 block-2 75.1 | SENP8 confirm 80.3 | SENP6 confirm 80.2 | SENP7 confirm 95.8 | Casp3 select 85.9 | SENP luc ctr 86.4
CN(/C(=N/S(=O)(=O)c1cccs1)c1ccccc1)c1ccccc1	none
COc1cccc(/C=C/c2ccc3cccc(O)c3n2)c1OC	SENP6 inh 58 (no result: PPC-1+TRAIL kill) | SENP8 confirm 52 | SENP6 confirm inactive | SENP7 confirm 89 | Casp3 select 52 | SENP luc ctr inactive
Cc1cc(C)c2sc(N(CCCN(C)C)C(=O)c3ccc(S(=O)(=O)N(C)Cc4ccccc4)cc3)nc2c1	none (no result: PPC-1+TRAIL kill)
CCSc1nnc(NC(=O)CCCOc2ccc(C)cc2)s1	none
O=C(NCc1ccncc1)C(=O)NC1CC1	none
Oc1c(-c2cc(-c3ccco3)[nH]n2)ccc2ccccc12	SENP7 block 54.6, SENP8 block-2 55.1 | SENP8 confirm inactive | SENP6 confirm 69.3 | SENP7 confirm 85.7 | Casp3 select inactive | SENP luc ctr inactive
Cc1ccc(NC(=O)Nc2cccc(F)c2)nc1	SENP6 inh 52, SENP7 block 53 (no result: PPC-1+TRAIL kill) | SENP8 confirm inactive | SENP6 confirm inactive | SENP7 confirm inactive | Casp3 select inactive | SENP luc ctr inactive
O=S(=O)(c1ccc(-c2nc3ccccc3s2)cc1)N1CCCC1	none
CCc1cccc2c(C(=O)COC(=O)c3ccccc3)c[nH]c12	SENP6 inh 60, SENP7 block 53 | SENP8 confirm inactive | SENP6 confirm inactive | SENP7 confirm 73 | Casp3 select inactive | SENP luc ctr inactive
CC1=CN2C(=N)/C(=C/c3ccc(Sc4ccc(C)cc4)o3)C(=O)N=C2S1	none
C=CCn1c(C)cc(C(=O)COC(=O)COc2ccccc2C#N)c1C	none
O=C(NCCc1ccccc1)c1ccc2c(c1)OCO2	SENP6 inh 57.4, SENP7 block 57.1, C8 TRAIL sens 71.0 (no result: PPC-1+TRAIL kill) | SENP8 confirm 52.0 | SENP6 confirm inactive | SENP7 confirm 81.8 | Casp3 select 78.3 | SENP luc ctr 56.7
COc1ccc(/C(N)=N/OC(=O)c2ccc3c(c2)OCO3)cc1	SENP7 block 68.4 | SENP8 confirm inactive | SENP6 confirm inactive | SENP7 confirm inactive | Casp3 select inactive | SENP luc ctr inactive
O=C(Nc1ccc2c(c1)OCO2)c1noc2c1CCCCC2	SENP6 inh 73.9, SENP7 block 59.6 | SENP8 confirm 62.8 | SENP6 confirm 63.4 | SENP7 confirm 87.4 | Casp3 select 66.7 | SENP luc ctr 69.0
c1ccc(-c2noc(-c3cccnc3)n2)nc1	SENP7 block 57 | SENP8 confirm 51 | SENP6 confirm inactive | SENP7 confirm 78 | Casp3 select 85 | SENP luc ctr 58
Cc1ccc(S(=O)(=O)N2CCN(C(=O)COC(=O)COc3ccccc3)CC2)cc1	none
CC1(C(=O)Nc2ccc(Cl)c(Cl)c2)CCN1C(=O)CCC1CCCC1 (stereo not drawn)	none (no result: PPC-1+TRAIL kill, SENP6 inh, SENP7 block, SENP8 block-2)
C=CCOc1ccccc1CNCCNC(=O)c1nonc1N	none
Cc1ccccc1C(=O)N1CCC1(C)C(=O)NC(C)C (stereo not drawn)	none (no result: PPC-1+TRAIL kill, SENP6 inh, SENP7 block, SENP8 block-2)

Source: PubChem
